This is an account of results in PubChem BioAssay (NCATS).

Inconclusive results are not listed. Entries that show only a call come without a potency. The source made the active and inactive calls. Calls follow the shape of the dose curve; as a rule, active = well fitted inhibition curve with a large enough effect; inconclusive = small, poorly fitted or top-dose-only effect; inactive = no such curve, though single readings can be large or run the other way.
Potency is read from the fitted curve at half-maximal effect.

In the test the target is Tumor susceptibility gene 101 protein (Homo sapiens) (UniProt Q99816). The test can be described thus: qHTS Assay for Iinhibitors of HIV-1 Budding by Blocking the Interaction of PTAP/TSG101: Hit Validation (AID 651600). Also: nearly all actives have a fitted effect of over 70% in size. The settings on record: PTAP peptide/TSG101 UEV interaction, biochemical assay; series mostly up to 57.5 µM. The method in brief: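 Compounds are added to the Tsg101 binding domain (10 uM final) in pH 7.5 HEPES buffer. FITC-PTAP peptide follows at 50 nM final. After 20 min at r.t., polarized FITC emission is measured.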
Sequence of Tumor susceptibility gene 101 protein (Homo sapiens) (Q99816 whole entry, looked up, the tested form may be a part): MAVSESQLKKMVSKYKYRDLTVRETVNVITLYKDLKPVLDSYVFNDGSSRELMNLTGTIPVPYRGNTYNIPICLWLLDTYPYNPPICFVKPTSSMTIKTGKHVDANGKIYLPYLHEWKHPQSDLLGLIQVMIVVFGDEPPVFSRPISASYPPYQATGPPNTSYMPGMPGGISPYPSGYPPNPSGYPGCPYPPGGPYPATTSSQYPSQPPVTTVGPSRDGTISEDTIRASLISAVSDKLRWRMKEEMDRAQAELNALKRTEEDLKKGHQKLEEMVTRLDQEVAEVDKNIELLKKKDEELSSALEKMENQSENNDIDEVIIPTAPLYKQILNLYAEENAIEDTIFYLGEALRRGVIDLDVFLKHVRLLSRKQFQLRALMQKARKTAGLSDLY
A general note: Quantitative high-throughput screening tests each substance at several concentrations.
As to `Cc1c(N=C2N=C(NC(=O)c3ccc(F)cc3)c3ccccc32)c(=O)n(-c2ccccc2)n1C`, the Potency result is “inactive”.

With `CCC(=O)Oc1ccc2c(c1)O/C(=C\c1ccco1)C2=O`, the Potency is 16.3 µM (active).

Consider `CCN(CC)c1ccc2cc(NC(=O)CCC(=O)O)c(=O)oc2c1`, for which the Potency was 18.3 µM (active).

In the case of `Cc1cc[n+](-c2[nH]c(=O)sc2/C=N/NC([S-])=Nc2ccccc2)cc1`, the Potency is 18.3 µM (active).

Take `O=C(NCc1cccc(F)c1)c1cccc2c1C(=O)c1ccc(N3CCCC3)cc1S2(=O)=O`: the Potency result was “inactive”.

As to `CCN(CC)c1ccc2c(-c3ccc(S(=O)(=O)O)cc3S(=O)(=O)[O-])c3ccc(=[N+](CC)CC)cc-3oc2c1`, the Potency was 11.6 µM (active).

On to `O=S(=O)(Nc1nc2n(n1)C(c1ccccc1)C=C(c1ccc(Cl)cc1)N2)c1ccccc1` (centres undefined), for which the Potency entry was “inactive”.

With `CCN1CCN(Cc2ccc(NC(=O)Nc3ccccc3OC)cc2)CC1`, the Potency result is “inactive”.

Turning to `COc1cc(-c2cc(-c3ccc(N)cc3)[nH]c(=O)c2C#N)cc(OC)c1OC`, the Potency entry is “inactive”.

With `COC(=O)C[C@H]1c2cc(F)ccc2S(=O)(=O)N1c1ccccc1`, the Potency entry is “inactive”.

In the case of `CCCN1CCN(S(=O)(=O)c2cn(C)nc2C)CC1`, the Potency result is “inactive”.

`NC(=O)c1ccccc1NCC(=O)c1ccc(F)cc1`: the Potency entry is “inactive”.

As to `O=C(CC1CC2CCC1C2)NCc1cccs1` (centres undefined), the Potency entry was “inactive”.

As for `Cc1ccc(-c2nc(C=Nc3ccc(O)cc3)c(O)o2)cc1`, the Potency entry was “inactive”.

`O=C(CCN1C(=O)/C(=C/c2ccco2)SC1=S)Nc1ccc(O)cc1C(=O)O`: the Potency result was “inactive”.

As for `O=C(/C=C/c1ccc(Cl)cc1Cl)c1nc2ccccc2[nH]1`, the Potency is 20.6 µM (active).

For the compound `Cc1cccc(CCNC(=O)c2sc3nc4n(c(=O)c3c2C)CCCC4)c1`, the Potency result is “inactive”.

As for `COc1ccc(-c2cc(C(F)(F)F)c3c(N)c(C(=O)NCCSC)sc3n2)cc1`, the Potency entry is “inactive”.

Turning to `CN(C)c1ccc(N=Cc2nc(-c3ccccc3)oc2O)cc1`, the Potency was 18.3 µM (active).

Regarding `Cc1ccc(OC(=O)c2ccc3nc(C)sc3c2)cc1`, the Potency result is “inactive”.

Regarding `CCCCOC(=O)c1ccc(NC(=O)/C(C#N)=C/c2ccc(-c3ccccc3)o2)cc1`, the Potency result was “inactive”.

For the compound `O=c1oc2c3c4c(cc2c2c1CCC2)OCCN4CCC3`, the Potency entry is “inactive”.

As for `CN1CCc2c(sc(NC(=O)CSc3ccc(F)cc3)c2-c2nc3ccccc3s2)C1`, the Potency entry was “inactive”.

As for `Nc1cnccc1C(=O)O`, the Potency is 20.6 µM (active).

In the case of `COc1ccccc1NC(=O)C(C)OC(=O)C1CC(=O)N(c2ccc3c(c2)OCCO3)C1` (centres undefined), the Potency result was “inactive”.

As for `CCN(CC)C(=O)[C@H]1CC(CC(=O)NCc2cccc(C(F)(F)F)c2)C(=O)N2CCc3c([nH]c4ccc(OC)cc34)[C@]12C` (some centres undefined), the Potency result was “inactive”.

As for `Cn1c(=O)c(Nc2ccc(Cl)cc2)c2c3c(cccc31)C(=O)c1ccccc1-2`, the Potency is 10.3 µM (active).

Consider `Cn1c2ccc(F)cc2c2nc3ccccc3nc21`, for which the Potency entry was “inactive”.

On to `COc1ccc(C(=O)c2sc3nc(C)cc(-c4cccs4)c3c2N)cc1`, for which the Potency result is “inactive”.

For the compound `Nc1ccc2c(c1)C/C(=C/c1ccco1)C2=O`, the Potency entry was “inactive”.

Turning to `Cc1cc(Br)ccc1NC(=O)c1sc2nc3n(c(=O)c2c1C)CCCC3`, the Potency result was “inactive”.

As to `CCCCCCn1c(=O)[nH]c2nc3cc(N)ccc3nc2c1=O`, the Potency is 14.6 µM (active).

Regarding `Cn1c(=O)c(NCCc2ccccc2)c2c3c(cccc31)C(=O)c1ccccc1-2`, the Potency is 2.59 µM (active).

In the case of `CS(=O)(=O)Nc1nc2n(n1)C(c1ccccc1)C=C(c1ccc(Br)cc1)N2` (centres undefined), the Potency was 32.6 µM (active).

In the case of `COC(=O)CNc1c(-c2ccccc2)nc2ccc(Br)cn12`, the Potency result was “inactive”.

As for `Cc1ccc(/C=C/C(=O)Nc2ccc(S(=O)(=O)Nc3onc(C)c3C)cc2)cc1`, the Potency result is “inactive”.

Consider `Cc1c(C(=O)NCc2ccccc2)sc2nc3n(c(=O)c12)CCCCC3`, for which the Potency entry was “inactive”.

`Nc1c(C(=O)c2cccs2)sc2nsc(SCCN3CCCCC3)c12`: the Potency was 14.6 µM (active).

Regarding `COc1ccc(OC)c2cc3ccccc3cc12`, the Potency is 32.6 µM (active).
